Among the data in PubChem BioAssay AID602438 (Sanford-Burnham Center for Chemical Genomics, 2012) are inhibition values, retold here.

The campaign covered roughly 360,000 compounds. About 3,100 (0.86%) were called active. Shown is part of a subset that was picked to be rich in actives. Values without a mark were called inactive.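 How the source made its calls: active means inhibition or corrected inhibition above about 18%, plus a signal ratio from 0.5 to 1.5 (limit read from the data, passing the limit was not always enough); inactive means the rest.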

Neuropilin-1 (Homo sapiens), sequence (O14786 whole entry, looked up): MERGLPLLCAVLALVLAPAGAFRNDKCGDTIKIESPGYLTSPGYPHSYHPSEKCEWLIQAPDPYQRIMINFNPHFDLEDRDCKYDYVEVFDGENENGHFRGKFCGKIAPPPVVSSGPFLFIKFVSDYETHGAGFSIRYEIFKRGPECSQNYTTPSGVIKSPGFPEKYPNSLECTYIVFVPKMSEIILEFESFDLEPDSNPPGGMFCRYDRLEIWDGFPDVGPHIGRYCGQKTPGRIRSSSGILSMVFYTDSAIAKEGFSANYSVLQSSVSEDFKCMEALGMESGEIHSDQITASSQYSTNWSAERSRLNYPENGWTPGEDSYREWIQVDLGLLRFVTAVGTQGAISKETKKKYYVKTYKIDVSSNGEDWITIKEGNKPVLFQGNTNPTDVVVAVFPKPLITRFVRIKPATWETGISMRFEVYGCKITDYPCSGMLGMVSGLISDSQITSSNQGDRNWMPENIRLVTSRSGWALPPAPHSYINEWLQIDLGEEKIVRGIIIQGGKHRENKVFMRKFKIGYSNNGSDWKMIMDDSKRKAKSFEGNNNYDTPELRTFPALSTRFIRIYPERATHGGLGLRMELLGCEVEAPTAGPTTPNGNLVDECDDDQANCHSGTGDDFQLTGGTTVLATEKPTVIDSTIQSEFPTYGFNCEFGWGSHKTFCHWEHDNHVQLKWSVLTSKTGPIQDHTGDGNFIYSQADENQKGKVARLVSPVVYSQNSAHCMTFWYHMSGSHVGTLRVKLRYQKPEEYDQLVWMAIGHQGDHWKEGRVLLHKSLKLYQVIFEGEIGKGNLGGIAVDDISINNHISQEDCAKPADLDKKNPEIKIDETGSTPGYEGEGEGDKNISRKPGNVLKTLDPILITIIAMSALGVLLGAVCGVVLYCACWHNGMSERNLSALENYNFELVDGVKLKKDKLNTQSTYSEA

This assay has as its target Neuropilin-1 (Homo sapiens) (UniProt O14786). As to the kind of experiment: modulators of CendR peptide binding to NRP-1, primary screen, biochemical, fluorescence polarization, uHTS (AID 602438). The conditions noted are these: FAM-RPARPAR peptide binding to NRP-1, fluorescence polarization; at 25 µM; stronger effect = higher value. (Fluorescence polarisation rises when a labelled molecule tumbles more slowly, as on binding a larger partner.)
A word on the inhibition: it is the change of the read-out against control, counted positive when it falls. For `CCCn1c2ccccc2c2cnn(CC(=O)NCCCN3CCCCC3CC)c(=O)c21` (stereo unspecified), the inhibition was 29.4% (active).

For `CCc1nc(SCC(=O)Nc2ccccc2OC)n[nH]1`, the inhibition was 4.2%.

In the case of `CCOc1ccc(N(CC(=O)NCCOc2ccccc2OC)S(=O)(=O)c2ccccc2)cc1`, the inhibition was -4.4%.

Consider `COc1cc(/C=N\NC(=O)CNC(=O)c2cccc([N+](=O)[O-])c2)ccc1O`, for which the inhibition was 21.9% (active).

Consider `CN(C)C(CNC(=O)c1cc(Br)c(Br)s1)c1ccco1` (stereo unspecified), for which the inhibition is -4.5%.

Consider `C=CCOc1cccc(CNn2cn[nH]c2=S)c1`, for which the inhibition is -0.4%.

In the case of `Cc1nc2ccc(C(=O)N(C)CC3CCCN(CCc4ccc(Cl)cc4)C3)cc2[nH]1` (stereo unspecified), the inhibition was 8.8%.

Turning to `COc1ccc(O)c(/C=N/N=C/c2cccc([N+](=O)[O-])c2)c1`, the inhibition is 6.7%.

For `O=C(NC12CC3CC(CC(C3)C1)C2)N1CCCC(CO)C1` (stereo unspecified), the inhibition was -1.5%.

Regarding `COc1cccc(NC(=O)N2CCC(NC(=O)C(Cc3cccc(C)c3)NC(C)=O)CC2)c1` (stereo unspecified), the inhibition was 9.8%.

Consider `CC(=O)N1c2ccc(S(=O)(=O)N3CCC(C(=O)NC4CCCCC4C)CC3)cc2CC1C` (stereo unspecified), for which the inhibition was 21.3% (active).

Regarding `CCCC(C(=O)n1nc(C)cc1C)C(NS(=O)(=O)c1ccc(C)cc1)c1ccccc1` (stereo unspecified), the inhibition was -0.9%.

In the case of `CSCCC(NS(=O)(=O)c1ccc(C)cc1)C(=O)N(C)CC(=O)Nc1ccccc1Br` (stereo unspecified), the inhibition was 3.9%.

With `CC1(C)C2CC[C@]3(C)C(CC=C4[C@@H]5C[C@@](C)(CO)CC[C@]5(C(=O)O)CC[C@]43C)[C@@]2(C)CC[C@@H]1O` (stereo partly specified), the inhibition was -11.3%.

For the compound `Cc1cc(OCCOc2cccc3cccnc23)c(C)cc1Cl`, the inhibition was -14.2%.

For the compound `CCOC(=O)N1CCN(C(=O)CNC(=O)Cc2ccc(Cl)cc2)CC1`, the inhibition is 24.6% (active).

As to `O=C(N/N=C/c1ccco1)c1csc2c1CCCC2`, the inhibition was 26.9% (active).

For the compound `CC1(C)NC(=O)N(CC(=O)N2CCN(S(=O)(=O)c3ccccc3F)CC2)C1=O`, the inhibition was -17.9%.

On to `CCN1C(=S)N[C@@H](CCc2ccccc2)[C@H](C(=O)OC)[C@H]1C`, for which the inhibition was 10.2%.

Turning to `COc1ccc(C)cc1Nc1n[n+](-c2ccccc2)c(-c2cccc(Cl)c2Cl)s1`, the inhibition was 9.5%.

Regarding `O=C(C(NS(=O)(=O)c1cccc2nsnc12)c1ccccc1)N1CCN(c2ccccc2)CC1` (stereo unspecified), the inhibition is 3.4%.

`COC(C[C@@H](O)[C@H](C)[C@H](O)COCc1ccccc1)OC`: the inhibition was 18.6% (active).

For the compound `Cc1ccc(NC(=O)CCN2C(=O)c3ccccc3C2=O)cc1C`, the inhibition is 15.6%.

With `Cc1ccc2cccc([N+](=O)[O-])c2n1`, the inhibition was -4.4%.

For `CCCCc1c(-c2ccc(Br)cc2)ncn1CCc1ccccc1OC`, the inhibition is 12.7%.

With `O=C(CN1C(=O)NC(Cc2c[nH]c3ccccc23)C1=O)Nc1ccccc1C(F)(F)F` (stereo unspecified), the inhibition was -6.7%.
